PHOSPHO1 block: PubChem AID 1565. inhibition, % at 13.3 µM. recombinant PHOSPHO1, absorbance phosphatase assay. 1.1% of 290,000 active. Phosphoethanolamine/phosphocholine phosphatase (Homo sapiens), Q8TCT1; in the data active means inhibition above about 60%
TPT1 inh: Candida albicans TPT1 enzyme inhibitors, primary screen, biochemical, fluorescence polarization. tRNA 2'-phosphotransferase TPT1 (Candida albicans SC5314). recombinant caTPT1, FP RNA substrate dephosphorylation. inhibition, % at 5 µM. 0.81% of 300,000 active;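 active means inhibition above the mean of all tested compounds plus 3 SD, set per screening campaign, cut at about 24% in these data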
WT yeast gro inh: growth inhibition of WT strain, primary screen, mitochondrial fusion inhibitor project, WT and mutant strains, chemical genetic; mitochondrial fusion phenotypic screen; inhibition, % at 10 µM; AID 1362, 2008; 2.1% of 190,000 active; in the data active means inhibition above about 58%; tested in S. cerevisiae
Rtt109 Vps75: inhibitors of C. albicans Rtt109/Vps75 HAT, primary screen, biochemical, ThioGlo CoA-SH fluorescence, plate reader | Histone acetyltransferase RTT109 (Candida albicans (strain SC5314 / ATCC MYA-2876)), … | purified Rtt109/Vps75, 4 h | inhibition, % at 34.9 µM | 0.16% of 330,000 active | AID 540336, 2011;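 active means inhibition of at least 50% in every replicate; inconclusive means best replicate reaches 50% inhibition but some replicates fall short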
Target sequence (Q5AAJ8 whole entry, looked up): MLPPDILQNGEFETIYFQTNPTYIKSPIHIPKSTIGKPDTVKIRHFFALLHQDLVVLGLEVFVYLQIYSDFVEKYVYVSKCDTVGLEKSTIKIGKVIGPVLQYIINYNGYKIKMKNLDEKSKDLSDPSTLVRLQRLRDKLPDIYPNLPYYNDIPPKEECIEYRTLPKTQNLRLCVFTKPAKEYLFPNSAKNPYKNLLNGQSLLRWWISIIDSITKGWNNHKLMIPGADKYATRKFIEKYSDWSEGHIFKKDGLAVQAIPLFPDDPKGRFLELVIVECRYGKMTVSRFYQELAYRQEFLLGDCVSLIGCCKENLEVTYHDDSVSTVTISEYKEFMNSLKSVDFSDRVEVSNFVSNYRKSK
SKKanGAS inh: S. pyogenes SKKanGAS growth inhibitors in kanamycin, primary screen, streptokinase expression inhibitor project, SKKanGAS strain, BacTiter-Glo luminescence. 6 h. inhibition, % at 7.5 µM. 1.3% of 300,000 active;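 active means mean replicate score, as percent of positive control median, at least 50; inconclusive means mean below 50 but one replicate at or above 50; inactive means mean and every replicate below 50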;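 further: strain carries kanamycin resistance gene driven by streptokinase promoter and grows in 40 µg/ml kanamycin; loss of luminescence reflects streptokinase promoter inhibition or plain growth inhibition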
Platelet DG rel: inhibitors of platelet dense granule secretion, primary screen, cell-based, MLPCN, human platelets; human platelet-rich plasma, SFLLRN dense granule ATP release, luminescence; 0.22% of 300,000 active; inhibition, %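 (compounds screened at 7.5 µM in platelet-rich plasma)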;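 active means mean replicate score, as percent of positive control, at or above 50; inconclusive means mean below 50 but at least one replicate at or above 50; inactive means mean and every replicate below 50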
caTPT1 confirm: Candida albicans TPT1 inhibitors, confirmation, biochemical, fluorescence polarization, triplicate; shares compounds with TPT1 inh; recombinant caTPT1, RNase T1 coupled; inhibition, % at 5 µM; 74% of 2,400 active; AID 2149, 2009;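 active means inhibition above the primary screen limit, the mean inhibition of all tested compounds plus 3 SD, cut at about 25% in these data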
RNase T1 counter: RNase T1 inhibitors, counter-screen for TPT1 inhibitor project, biochemical, fluorescence polarization | shares compounds with TPT1 inh | RNase T1 cleavage, 1536-well | inhibition, % at 5 µM | 83% of 2,400 active;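 active means inhibition above the solvent-only control well mean plus 3 SD, limit set per screening run, cut at about 23% in these data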;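 further: inhibitors block cleavage so intact labeled substrate keeps polarization high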
Target sequence (P00651 whole entry, looked up): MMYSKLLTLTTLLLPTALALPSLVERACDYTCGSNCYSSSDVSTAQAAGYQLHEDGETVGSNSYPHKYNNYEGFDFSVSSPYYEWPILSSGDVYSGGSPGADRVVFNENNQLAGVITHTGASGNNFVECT
Numbers stand for hits. Hits are enriched below; roughly 3.9% of the tested compounds scored in any of these assays.

CCc1ccc(CN(Cc2cccnc2)C(=O)/C=C/c2ccc(OC)cc2)cc1 was read as PHOSPHO1 block inactive, TPT1 inh 39, Rtt109 Vps75 inactive, SKKanGAS inh inactive, Platelet DG rel inactive, caTPT1 confirm 89 and RNase T1 counter 102.
Screening COc1ccc(/C=N/NC(=O)c2ccc(O)cc2)cc1CN1CCCc2ccccc21 returned PHOSPHO1 block inactive, TPT1 inh 31.3, WT yeast gro inh inactive, Rtt109 Vps75 inactive, SKKanGAS inh inactive, Platelet DG rel inactive, caTPT1 confirm 39.9 and RNase T1 counter 54.2.
Cc1c(N=C2Nc3cccc4cccc2c34)c(=O)n(-c2ccccc2)n1C was read as PHOSPHO1 block inactive, TPT1 inh 87.8, WT yeast gro inh inactive, Rtt109 Vps75 inactive, SKKanGAS inh inactive, Platelet DG rel inactive, caTPT1 confirm 108.5 and RNase T1 counter 113.6.
Screening Cn1nc(C(=O)Nc2nc(-c3ccccn3)cs2)c2ccccc2c1=O returned Rtt109 Vps75 inactive.
Screening Cc1cc(C)c(C(=O)COC(=O)c2nn(C)c(=O)c3ccccc23)cc1C returned Rtt109 Vps75 inactive.
Screening CC1=CC2=NC(=O)/C(=C/c3coc4ccc(Cl)cc4c3=O)C(=N)N2O1 returned PHOSPHO1 block inactive, TPT1 inh 78, Rtt109 Vps75 inactive, SKKanGAS inh inactive, Platelet DG rel inactive, caTPT1 confirm 73 and RNase T1 counter 77.
For Cc1cccc(-n2c(N)c(-c3nc4ccccc4n3C)c3nc4ccccc4nc32)c1 the results were PHOSPHO1 block inactive, TPT1 inh 26, WT yeast gro inh inactive, Rtt109 Vps75 inactive, SKKanGAS inh 78, Platelet DG rel inactive, caTPT1 confirm 25 and RNase T1 counter 36.
Screening O=c1/c(=C\c2cc([N+](=O)[O-])cc([N+](=O)[O-])c2O)sc2nc3ccccc3n12 returned PHOSPHO1 block 66.8, TPT1 inh 91.2, WT yeast gro inh inactive, Rtt109 Vps75 inactive, caTPT1 confirm 90.9 and RNase T1 counter 93.3.
For CN(C)CCCNC1CS(=O)(=O)CC1O (centres undefined) the results were PHOSPHO1 block inactive, TPT1 inh inactive, WT yeast gro inh inactive, Rtt109 Vps75 inactive, SKKanGAS inh inactive and Platelet DG rel inactive.
CCN1C(=O)/C(=C/c2c(C)nn(C)c2C)SC1=S was read as PHOSPHO1 block inactive, TPT1 inh 24, WT yeast gro inh inactive, Rtt109 Vps75 inactive, SKKanGAS inh inactive, Platelet DG rel inactive, caTPT1 confirm 34 and RNase T1 counter 45.
For O=C(Nc1sccc1C(=O)NCc1ccco1)c1cccnc1 the results were PHOSPHO1 block inactive, TPT1 inh 24.3, WT yeast gro inh inactive, Rtt109 Vps75 inactive, SKKanGAS inh inactive, Platelet DG rel inactive, caTPT1 confirm 42.3 and RNase T1 counter 55.6.
Screening O=C(Cc1ccccc1[N+](=O)[O-])NCCC1=CCCCC1 returned PHOSPHO1 block inactive, TPT1 inh inactive, WT yeast gro inh inactive, Rtt109 Vps75 inactive, SKKanGAS inh inactive and Platelet DG rel inactive.
Screening CC1CCc2cccc3c2N1c1cc(C#N)c(C#N)cc1O3 (centres undefined) returned PHOSPHO1 block inactive, TPT1 inh 26, WT yeast gro inh inactive, Rtt109 Vps75 inactive, SKKanGAS inh inactive, Platelet DG rel inactive, caTPT1 confirm inactive and RNase T1 counter 31.
`Cc1ccc(-c2csc3nnc(SCC(=O)Nc4nsc(-c5ccccc5)n4)n23)cc1` gave PHOSPHO1 block inactive, TPT1 inh inactive, WT yeast gro inh inactive, Rtt109 Vps75 inactive, SKKanGAS inh inactive and Platelet DG rel inactive.
O=C(CCCNC(=O)c1ccc(Cl)cc1)Nc1ccccc1C(F)(F)F was read as PHOSPHO1 block inactive, TPT1 inh inactive, Rtt109 Vps75 inactive, SKKanGAS inh inactive and Platelet DG rel inactive.
CCc1cc(-c2n[nH]c(=S)n2CC)cs1 was read as PHOSPHO1 block inactive, TPT1 inh inactive, WT yeast gro inh inactive, Rtt109 Vps75 inactive, SKKanGAS inh inactive and Platelet DG rel inactive.
For CC(=O)N1c2c(ccc3ccccc23)C(C)CC12CCCCC2 (centres undefined) the results were PHOSPHO1 block inactive, TPT1 inh inactive, WT yeast gro inh inactive, Rtt109 Vps75 inactive, SKKanGAS inh inactive and Platelet DG rel inactive.
For CCN1C(=O)S/C(=C\c2ccc(N3CCOCC3)cc2C)C1=O the results were PHOSPHO1 block inactive, TPT1 inh 39, WT yeast gro inh inactive, Rtt109 Vps75 inactive, SKKanGAS inh inactive, Platelet DG rel inactive, caTPT1 confirm 55 and RNase T1 counter 69.
`CC(=O)c1ccc(-c2cccc(-c3cc(=O)oc4ccc(C(C)(C)C)cc34)c2)cc1` gave Rtt109 Vps75 inactive.
Screening O=C1CCC(C(=O)Nc2cccc(S(=O)(=O)Nc3ccccc3F)c2)=NN1 returned Rtt109 Vps75 inactive.
For COCCN(C(=O)COC(=O)COc1ccc(Cl)c(C)c1)c1c(N)n(Cc2ccccc2)c(=O)[nH]c1=O the results were PHOSPHO1 block inactive, TPT1 inh inactive, Rtt109 Vps75 inactive, SKKanGAS inh inactive and Platelet DG rel inactive.
CN1CCc2c(sc(NC(=O)c3ccc4ccccc4c3)c2C(N)=O)C1 was read as PHOSPHO1 block inactive, TPT1 inh 34, Rtt109 Vps75 inactive, SKKanGAS inh inactive, Platelet DG rel inactive, caTPT1 confirm 25 and RNase T1 counter 34.
`COc1cc(/C=N/NC(=O)c2cncc(Br)c2)cc([N+](=O)[O-])c1O` gave PHOSPHO1 block inactive, TPT1 inh 44, Rtt109 Vps75 inactive, SKKanGAS inh 108, Platelet DG rel inactive, caTPT1 confirm 49 and RNase T1 counter 64.
COCCN=c1scc(-c2ccco2)n1/N=C/c1ccc(O)c(O)c1O was read as PHOSPHO1 block inactive, TPT1 inh 51.9, WT yeast gro inh inactive, Rtt109 Vps75 inconclusive, caTPT1 confirm 60.0 and RNase T1 counter 70.5.
Cn1cc(C(c2ccccn2)c2cn(C)c3ccccc23)c2ccccc21 was read as PHOSPHO1 block inactive, TPT1 inh inactive, Rtt109 Vps75 inactive, SKKanGAS inh inactive and Platelet DG rel inactive.
COc1ccc(C(=O)NC(=S)NNC(=O)CNC(=O)C2CCCCC2)cc1 was read as PHOSPHO1 block inactive, TPT1 inh inactive, WT yeast gro inh inactive, Rtt109 Vps75 inactive, SKKanGAS inh inactive and Platelet DG rel inactive.
O=C(NNS(=O)(=O)c1ccccc1)c1ccc(S(=O)(=O)N2CCCCC2)cc1 was read as PHOSPHO1 block inactive, TPT1 inh 40, WT yeast gro inh inactive, Rtt109 Vps75 inactive, SKKanGAS inh inactive, Platelet DG rel inactive, caTPT1 confirm inactive and RNase T1 counter inactive.
